Some test systems named below: RPMI-8226 leukemia; OVCAR-8 ovarian; OVCAR-5 ovarian; OVCAR-4 ovarian; SK-OV-3 ovarian; IGROV1 ovarian; OVCAR-3 ovarian; HS 578T breast; NCI/ADR-RES ovarian; T-47D breast; BT-549 breast; MDA-MB-435 melanoma; SW-620 colon; MCF7 breast; HCT-116 colon; HCC-2998 colon; KM12 colon.
What all share (assay): NCI-60 one-dose screen, 48 h (100 = growth as untreated, 0 = no growth, -100 = all killed)
Holding throughout (conditions): 10 µM unless noted

Compounds without any hit were thinned out: in the full panel of roughly 83,000, 20% have a hit.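 48-hour exposure, single concentration, 96-well plates; percent growth endpoint where 0 means no net growth. Active: below 10.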 A number with no mark means an inactive call. Activity calls are given as the source filed them.

With `N#CC1=C(N)OC2=C(C(=O)CCC2)C1c1ccco1` (stereo not drawn), the growth in the experiment on RPMI-8226 leukemia is 100%; in the experiment with OVCAR-8 ovarian it was 103%; in the experiment on OVCAR-5 ovarian it was 104%; in the experiment on OVCAR-4 ovarian, 106%; in the experiment with SK-OV-3 ovarian it was 98.2%; in the experiment on IGROV1 ovarian, 107%. Moreover, the growth in the experiment on OVCAR-3 ovarian was 113%; in the experiment on HS 578T breast, 115%; in the experiment on NCI/ADR-RES ovarian, 103%; in the experiment with T-47D breast, 92.6%; in the experiment on BT-549 breast, 110%; in the experiment on MDA-MB-435 melanoma, 98.9%. Also, the growth with SW-620 colon is 110%; in the experiment with MCF7 breast, 95.5%; in the experiment on HCT-116 colon it was 103%; in the experiment with HCC-2998 colon, 104%; in the experiment with KM12 colon, 110%.
For `Cc1ccc(OCCn2c(C)nn(-c3ccc(Cl)cc3)c2=O)cc1`, the growth in the experiment with RPMI-8226 leukemia is 97.1%; with OVCAR-8 ovarian, 109%; with OVCAR-5 ovarian it was 113%; in the experiment on OVCAR-4 ovarian, 98.9%; in the experiment with SK-OV-3 ovarian it was 113%; in the experiment with IGROV1 ovarian it was 112%. Also, the growth in the experiment with OVCAR-3 ovarian is 124%; in the experiment on HS 578T breast it was 89.6%; with NCI/ADR-RES ovarian it was 103%; in the experiment on T-47D breast, 104%; with BT-549 breast it was 99.8%; with MDA-MB-435 melanoma it was 105%. For the same compound, the growth was 106% in the experiment with SW-620 colon; 98.8% with MCF7 breast; 95.5% in the experiment on HCT-116 colon; 111% in the experiment on HCC-2998 colon; 117% in the experiment on KM12 colon.
Regarding `COc1cc(C2CC(c3c(C)[n+]([O-])c4ccccc4[n+]3[O-])=NN2)cc(OC)c1OC` (stereo not drawn), the growth with RPMI-8226 leukemia is 102%; in the experiment on OVCAR-8 ovarian, 109%; in the experiment with OVCAR-5 ovarian, 100%; with OVCAR-4 ovarian, 104%; in the experiment with SK-OV-3 ovarian it was 103%; with IGROV1 ovarian, 16.2%. Also, the growth with OVCAR-3 ovarian is 98%; in the experiment with HS 578T breast it was 103%; in the experiment with NCI/ADR-RES ovarian, 101%; with T-47D breast it was 95.4%; with BT-549 breast, 104%; in the experiment with MDA-MB-435 melanoma it was 95.6%. The growth in the experiment with SW-620 colon is 101%; in the experiment on MCF7 breast it was 91.8%; with HCT-116 colon, 104%; in the experiment with HCC-2998 colon, 76.1%; in the experiment on KM12 colon it was 104%.
As for `COc1cccc(-c2nc3sccn3c2-c2ccnc(NCCCNS(=O)(=O)c3ccccc3)n2)c1`, the growth with RPMI-8226 leukemia is 28%; in the experiment on OVCAR-8 ovarian, 29.6%; in the experiment with OVCAR-5 ovarian, 128%; in the experiment on OVCAR-4 ovarian it was 55.7%; in the experiment with SK-OV-3 ovarian, 73%; with IGROV1 ovarian, 55.3%. For the same compound, the growth with OVCAR-3 ovarian was 48.2%; in the experiment on HS 578T breast, 103%; in the experiment with NCI/ADR-RES ovarian it was 23.1%; in the experiment on T-47D breast it was 0.88% (active); in the experiment on BT-549 breast, 47.2%; in the experiment with MDA-MB-435 melanoma, 40.9%. The growth was 75.1% in the experiment with SW-620 colon; 52% in the experiment on MCF7 breast; 38.6% in the experiment on HCT-116 colon; 93.8% in the experiment with HCC-2998 colon; 43.5% in the experiment on KM12 colon.
With `COC(=O)CCCCCN=Cc1c(O)c(O)c(C(C)C)c2cc(C)c(-c3c(C)cc4c(C(C)C)c(O)c(O)c(C=NCCCCCC(=O)OC)c4c3O)c(O)c12`, the growth is 16.6% with RPMI-8226 leukemia; 11.4% in the experiment on OVCAR-8 ovarian; 11.3% with OVCAR-5 ovarian; 15.5% in the experiment with OVCAR-4 ovarian; 24% in the experiment with SK-OV-3 ovarian; 25.6% in the experiment with IGROV1 ovarian. Further, the growth in the experiment on OVCAR-3 ovarian was 15.9%; with HS 578T breast, 19.9%; in the experiment with NCI/ADR-RES ovarian it was 61.8%; with T-47D breast, 11.8%; with BT-549 breast, 35.1%; in the experiment with MDA-MB-435 melanoma it was 21.1%. The growth in the experiment on SW-620 colon was 20.2%; in the experiment on MCF7 breast, 12.9%; in the experiment with HCT-116 colon, 9.82% (active); in the experiment on HCC-2998 colon, 30.2%; with KM12 colon it was 19.7%.
Regarding `Cc1ccc(Cn2c(-c3cccs3)nc3ccccc32)cc1`, the growth was 77.8% in the experiment on RPMI-8226 leukemia; 82.3% in the experiment on OVCAR-8 ovarian; 98.8% with OVCAR-5 ovarian; 76.6% in the experiment with OVCAR-4 ovarian; 100% with SK-OV-3 ovarian; 81.8% in the experiment with IGROV1 ovarian. For the same compound, the growth in the experiment on OVCAR-3 ovarian is 93.9%; with HS 578T breast it was 89.2%; in the experiment on NCI/ADR-RES ovarian, 85.6%; with T-47D breast, 72.5%; in the experiment with BT-549 breast, 128%; in the experiment with MDA-MB-435 melanoma it was 111%. For the same compound, the growth in the experiment on SW-620 colon is 81.2%; in the experiment with MCF7 breast, 87.7%; in the experiment on HCT-116 colon, 76.5%; in the experiment with HCC-2998 colon it was 94.9%; in the experiment with KM12 colon it was 96%.
As to `COc1cccc(-c2nc3sccn3c2-c2ccnc(NCCNS(=O)(=O)c3ccccc3)n2)c1`, the growth in the experiment on RPMI-8226 leukemia is 49.5%; in the experiment on OVCAR-8 ovarian, 49.2%; in the experiment on OVCAR-5 ovarian, 124%; with OVCAR-4 ovarian it was 57.4%; in the experiment on SK-OV-3 ovarian it was 79.9%; in the experiment with IGROV1 ovarian, 63.2%. The growth was 68.3% in the experiment with OVCAR-3 ovarian; 107% with HS 578T breast; 47.1% in the experiment with NCI/ADR-RES ovarian; 9.54% (active) with T-47D breast; 58.2% in the experiment on BT-549 breast; 29.8% in the experiment with MDA-MB-435 melanoma. Further, the growth is 106% in the experiment with SW-620 colon; 53.3% in the experiment on MCF7 breast; 49.7% in the experiment on HCT-116 colon; 119% in the experiment on HCC-2998 colon; 53.4% with KM12 colon.
As for `Cc1ccc2c(c1)C(C)Cc1c(N(C)C)ncnc1N2C` (stereo not drawn), the growth was 32.4% in the experiment with RPMI-8226 leukemia; 51% with OVCAR-8 ovarian; 83.9% in the experiment on OVCAR-5 ovarian; 61.1% in the experiment with OVCAR-4 ovarian; 35.1% in the experiment on SK-OV-3 ovarian; 59.5% in the experiment with IGROV1 ovarian. In addition, the growth with OVCAR-3 ovarian was 14%; in the experiment on HS 578T breast it was 6.88% (active); in the experiment on NCI/ADR-RES ovarian, 28.5%; with T-47D breast, 34.8%; with BT-549 breast, 30.6%; in the experiment with MDA-MB-435 melanoma, -6.18% (active). Moreover, the growth with SW-620 colon is 20.6%; with MCF7 breast, 16.9%; in the experiment with HCT-116 colon it was 19%; with HCC-2998 colon, 58.2%; with KM12 colon, 26.2%.
Regarding `CCC(c1cccc(Br)c1)C(C(=O)O)c1ccc(OC)cc1` (stereo not drawn), the growth in the experiment on RPMI-8226 leukemia is 101%; in the experiment on OVCAR-8 ovarian, 107%; in the experiment with OVCAR-5 ovarian, 109%; in the experiment with OVCAR-4 ovarian, 114%; with SK-OV-3 ovarian it was 107%; in the experiment on IGROV1 ovarian it was 99.3%. Also, the growth is 110% in the experiment with OVCAR-3 ovarian; 91.4% with HS 578T breast; 103% with NCI/ADR-RES ovarian; 108% with T-47D breast; 113% in the experiment on BT-549 breast; 29.9% in the experiment with MDA-MB-435 melanoma. Moreover, the growth with SW-620 colon is 93.2%; in the experiment on MCF7 breast, 93%; in the experiment on HCT-116 colon, 112%; in the experiment with HCC-2998 colon it was 93.5%; with KM12 colon, 83.3%.

The values above are taken from PubChem BioAssay (NCI).
